Potency, activity change, negative = inhibition and outcome data for 41 compounds are collected here from PubChem BioAssay (NCATS).

Assay [1] can be described thus: Cytotoxicity counterscreen for inhibitors of SARS-CoV-2 cell entry (AID 1645845). Also: nearly all actives have a fitted effect of over 50% in size. Also: potency is read from the fitted curve at half-maximal effect. In short, it runs like this:
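After a 15 min room-temperature ATPLite 1step step, luminescence reflected ATP remaining in HEK293-ACE2 cells exposed to compound for 1 h plus 48 h at 37 C, with percent activity set by cell and no-cell controls.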
Background: The purpose of a counterscreen is to sort out artefacts and off-target activity.

The nature of assay [2]: Primary qHTS to identify inhibitors of SARS-CoV-2 cell entry (AID 1645846). Also: nearly all actives have a fitted effect of over 45% in size. The note with it: activity change, negative = inhibition: at 57.1 µM (top of the series) unless noted. The method in brief:
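Entry measured by luciferase signal 48 h after adding SARS-CoV-2-S pseudotyped MLV particles to HEK293-ACE2 cells preincubated 1 h with compounds. Normalisation: bald particles and spike particles.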

“And” between values parts separate entries of the source, which are not always exact repeats. Equal values may be shown once. Inconclusive results are not listed. Where a call stands in place of a potency, no number is given. The source made the active and inactive calls. Calls follow the shape of the full dose curve.

For the compound `COCC(=O)Nc1c(I)c(C(=O)NCC(O)CO)c(I)c(C(=O)N(C)CC(O)CO)c1I` (configuration not stated), the Potency entry in assay [1] and in assay [2] was “inactive” each time.
On to `O=C(O)CN(CCN(CC(=O)O)CC(=O)O)CCN(CC(=O)O)CC(=O)O`, for which the Potency entry in assay [1] and in assay [2] was “inactive” in each case.
Turning to `CCC1=C(C)CN(C(=O)NCCc2ccc(S(=O)(=O)NC(=O)NC3CCC(C)CC3)cc2)C1=O` (configuration not stated), the Potency result in assay [1] and in assay [2] was “inactive” in each case.
As to `CC(=O)N=c1sc(S(N)(=O)=O)nn1C`, the Potency entry in assay [1] is “inactive”. Also, the activity change, negative = inhibition in assay [2] is -31.8%.
With `C[C@@H]1C[C@H]2[C@@H]3C[C@H](F)C4=CC(=O)C=C[C@]4(C)[C@@]3(F)[C@@H](O)C[C@]2(C)[C@@]1(O)C(=O)CO`, the Potency entry in assay [1] and in assay [2] was “inactive” each time.
Turning to `COC(=O)CCCCC(CCSS/C(CCO)=C(\C)N(C=O)Cc1cnc(C)nc1N)SC(C)=O` (configuration not stated), the Potency result in assay [1] and in assay [2] was “inactive” throughout.
As for `O=P(O)(O)C(O)(Cn1ccnc1)P(=O)(O)O`, the Potency entry in assay [1] is “inactive”. For the same compound, in assay [2], the outcome is “inactive [at 5.25 µM]”.
Consider `CC(C(=O)O)c1ccc2c(c1)[nH]c1ccc(Cl)cc12` (configuration not stated), for which the Potency entry in assay [1] and in assay [2] was “inactive” in each case.
Take `C[C@@H]1O[C@@H]1P(=O)(O)O`: in assay [1], the Potency entry was “inactive”. For the same compound, the activity change, negative = inhibition in assay [2] amounted to 1.53% [at 27.1 µM].
Consider `CC(=O)OCC(COC(C)=O)OC(C)=O`, for which the Potency result in assay [1] was “inactive”. Moreover, the activity change, negative = inhibition in assay [2] came to 0.643%.
As to `C[N+](C)(C)CCOC(N)=O`, the Potency result in assay [1] and in assay [2] was “inactive” each time.
`O=C(OCC1(COC(=O)c2cccnc2)CCCC(COC(=O)c2cccnc2)(COC(=O)c2cccnc2)C1O)c1cccnc1`: the Potency entry in assay [1] was “inactive”. The activity change, negative = inhibition in assay [2] is -30.1%.
`O=C(O)c1cc(O)c(O)c(O)c1`: the Potency entry in assay [1] and in assay [2] was “inactive” each time.
On to `Cc1c(C(C)C)c(=O)n(-c2ccccc2)n1C`, for which the Potency result in assay [1] is “inactive”. Further, the activity change, negative = inhibition in assay [2] is -4.29%.
As to `CC(C)(Oc1ccc(Cl)cc1)C(=O)OCCCOC(=O)C(C)(C)Oc1ccc(Cl)cc1`, in assay [1], the Potency entry was “inactive”. The activity change, negative = inhibition in assay [2] was -28.5%.
Regarding `CCN1CCN(C(=O)N[C@@H](C(=O)N[C@@H]2C(=O)N3[C@@H]2SC(C)(C)[C@H]3C(=O)O)c2ccccc2)C(=O)C1=O`, the Potency entry in assay [1] and in assay [2] was “inactive” in each case.
As to `NC(=O)c1cccnc1`, in assay [1], the Potency entry was “inactive”. The activity change, negative = inhibition in assay [2] was -15.2%.
Consider `NS(=O)(=O)c1cc(-c2nn[nH]n2)c(NCc2cccs2)cc1Cl`, for which the Potency entry in assay [1] was “inactive”. Besides, in assay [2], the activity change, negative = inhibition is -3.88%.
With `C[N+](C)(C)CCCCCC[N+](C)(C)C`, the Potency entry in assay [1] is “inactive”. The activity change, negative = inhibition in assay [2] was -3.21%.
With `Cc1oc(=O)oc1CN1CCN(c2cc3c(cc2F)c(=O)c(C(=O)O)c2n3C(C)S2)CC1` (configuration not stated), the Potency result in assay [1] and in assay [2] was “inactive” throughout.
Consider `CCOC(=O)C1=C(C)NC(C)=C(C(=O)OC)C1c1cccc([N+](=O)[O-])c1` (configuration not stated), for which the Potency result in assay [1] and in assay [2] was “inactive” each time.
As to `NCCCCCC(=O)O`, in assay [1], the Potency entry was “inactive”. The activity change, negative = inhibition in assay [2] is -19.8% and -25.5%.
On to `OCCOCCN1CCN(C2=Nc3ccccc3Sc3ccccc32)CC1`, for which the Potency entry in assay [1] was “inactive”. The activity change, negative = inhibition in assay [2] was -1.17%.
For the compound `C[C@@H]1CN(c2c(F)c(F)c3c(=O)c(C(=O)O)cn(C4CC4)c3c2F)C[C@H](C)N1`, the Potency result in assay [1] and in assay [2] was “inactive” in each case.
For the compound `C[C@H]1O[C@@H](n2cc(F)c(=O)[nH]c2=O)[C@H](O)[C@@H]1O`, the Potency result in assay [1] is “inactive”. Moreover, the activity change, negative = inhibition in assay [2] was -10.7% and -12.7%.
`CC(=O)O[C@@H]1C(=O)O[C@@H]2[C@H]1OC(=O)[C@@H]2OC(C)=O`: in assay [1], the Potency entry was “inactive”. Besides, the activity change, negative = inhibition in assay [2] was -38.2%.
With `C[C@H]1C[C@@H]2[C@H]([C@@H](O)C[C@@]3(C)[C@H]2CC[C@]3(O)C(=O)CO)[C@@]2(C)C=CC(=O)C=C12`, the Potency result in assay [1] and in assay [2] was “inactive” throughout.
`NS(=O)(=O)c1cc2c(cc1Cl)NC(CC1CCCC1)NS2(=O)=O` (configuration not stated): the Potency entry in assay [1] and in assay [2] was “inactive” in each case.
In the case of `Cc1c(N(C)CS(=O)(=O)O)c(=O)n(-c2ccccc2)n1C`, the Potency result in assay [1] is “inactive”. For the same compound, the activity change, negative = inhibition in assay [2] stood at 1.77%.
In the case of `CC1(C)O[C@H]2CC(=O)OC[C@]23[C@H]2CC[C@@]4(C)[C@H](c5ccoc5)OC(=O)[C@H]5O[C@]54[C@]2(C)C(=O)C[C@@H]13`, in assay [1], the Potency result is “inactive”. The activity change, negative = inhibition in assay [2] was -13.1%.
Consider `Cc1onc(-c2ccccc2)c1-c1ccc(S(N)(=O)=O)cc1`, for which the Potency entry in assay [1] was “inactive”. Besides, the activity change, negative = inhibition in assay [2] was -25.7% and -12.6%.
As for `CCn1cc(C(=O)O)c(=O)c2cnc(N3CCNCC3)nc21`, the Potency result in assay [1] is “inactive”. In assay [2], the activity change, negative = inhibition came to 0.978%.
On to `Cc1ccc(C(C)C)c(O)c1`, for which, in assay [1], the Potency entry is “inactive”. Also, in assay [2], the activity change, negative = inhibition was -6.21%.
In the case of `CCCCOC(=O)c1ccc(N)cc1`, the Potency result in assay [1] and in assay [2] was “inactive” each time.
In the case of `NC(=O)NC1N=C([O][Al])NC1=O` (configuration not stated), in assay [1], the Potency result was “inactive”. Also, the activity change, negative = inhibition in assay [2] was -0.751%.
For `CC1COc2c(N3CCN(C)CC3)c(F)cc3c(=O)c(C(=O)O)cn1c23` (configuration not stated), in assay [1], the Potency entry was “inactive”. Also, the activity change, negative = inhibition in assay [2] is -0.258%.
Take `CCn1ccc(NS(=O)(=O)c2ccc(N)cc2)nc1=O`: the Potency entry in assay [1] and in assay [2] was “inactive” in each case.
`CC(C)NCC(O)c1ccc(NS(C)(=O)=O)cc1` (configuration not stated): the Potency result in assay [1] is “inactive”. Moreover, the activity change, negative = inhibition in assay [2] is -13.1% and -25%.
Consider `CN=C(NC#N)NCCSCc1nc[nH]c1C`, for which the Potency result in assay [1] was “inactive”. The activity change, negative = inhibition in assay [2] was determined as 4.18%.
As for `CC(C)c1ccc2oc3nc(N)c(C(=O)O)cc3c(=O)c2c1`, the Potency in assay [1] is 10 µM (active). In addition, the Potency entry in assay [2] is “inactive”.
For `CCO[C@H](Cc1ccc(OCCc2ccc(OS(C)(=O)=O)cc2)cc1)C(=O)O`, in that order: “inactive” and “inactive”.
